According to PMC5540273 (PLoS ONE, 2017):

Experiments:
PFTK1 = test system: T1, PFTK1
T1 construct: gene CDK14

PIP5K2C = test system: T2, PIP5K2C
T2 construct: gene PIP4K2C
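Further: kd values determined as follow-up on hits from a single-replicate KINOMEscan panel screen.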

Question: How did the Kd (PFTK1) turn out when COc1cc2nccc(Nc3ccc(NC(=O)c4ccc(C)cc4)c(O)c3)c2cc1OC.Cl [GW440132] was run?
Answer: The Kd was over 10 µM.

Question: And the Kd (PIK3C2B)?
Answer: Its Kd is over 10 µM.

Question: And the Kd (PIK3CA)?
Answer: The Kd was over 10 µM.

Question: And the Kd (PIK3CG)?
Answer: Its Kd is over 10 µM.

Question: Which Kd (PIK3CA) does the source give for CS(=O)(=O)c1ccc(-c2c(-c3ncn[nH]3)sc(N3CCOCC3)c2C#N)cc1 here?
Answer: Its Kd is 0.021 µM.

Question: With COc1cc2ncn(-c3cc(OCC4CCCO4)c(C(N)=O)s3)c2cc1OC (centres unmarked) [GSK204607] as the molecule, how does the Kd (PIP5K1C) read?
Answer: Its Kd is 7.7 µM.

Question: How did the Kd (PIP5K2C) turn out when COc1ccc(CNC(=O)NC2CCN(c3ccnc(Nc4cc(OC)c(OC)c(OC)c4)n3)C2)cc1 (centres unmarked) [GSK1379748] was run?
Answer: The Kd was 0.6 µM.

Question: Which Kd (PIP5K2C) does the source give for COc1ccc(Nc2nccc(-c3cccc(NC(=O)c4cc5cc(F)ccc5[nH]4)c3)n2)cc1 [GSK1229782] here?
Answer: The Kd was 1.4 µM.
